Laboratory results reported in PubChem BioAssay AID1159580 (chemical genetic matrix, 2015).
About 2,000 (36%) of roughly 5,500 compounds were called active. Roughly 18% stayed inconclusive and do not appear here. The list shows a part of the results. Unmarked numbers belong to inactive results. Rule as the data show it: active = normalized growth mostly below about 0.91 (no sharp cut-off); inconclusive = no clear call, values can overlap the other calls; inactive = mostly above about 0.92.

Assay: chemical genetic growth profiling, strain panel (AID 1159580);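 also: tested at 20 µM; growth read once vehicle control cultures reached saturation at 30 °C; 1 = growth at the plate median or of vehicle wells; lower values mean less growth of the strain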
Conditions: growth OD

SMILES: CN[C@@H]1C(O)[C@@H](O[C@@H]2[C@@H](O)[C@H](O[C@H]3OC(CN)=CC[C@H]3N)[C@@H](N)C[C@H]2N)OC[C@]1(C)O (some centres undefined)
- normalized growth (S. cerevisiae deletion strains, locus YJR075W, strain HOC1, active compounds read low): 1.02
- normalized growth (S. cerevisiae deletion strains, locus YKL009W, strain mrt4, active compounds read low): 1.01
- normalized growth (S. cerevisiae deletion strains, locus YKL068W, active compounds read low): 0.996
- normalized growth (S. cerevisiae deletion strains, locus YKL085W, strain MDH1 (second series), active compounds read low): 1
- normalized growth (S. cerevisiae deletion strains, locus YKL085W, strain MDH1, active compounds read low): 1
- normalized growth (S. cerevisiae deletion strains, locus YKL160W, strain elf1, active compounds read low): 1.02
- normalized growth (S. cerevisiae deletion strains, locus YKL190W, strain CNB1, active compounds read low): 1.02
- normalized growth (S. cerevisiae deletion strains, locus YKR001C, strain vps1, active compounds read low): 0.993
- normalized growth (S. cerevisiae deletion strains, locus YKR026C, strain gcn3, active compounds read low): 1
- normalized growth (S. cerevisiae deletion strains, locus YKR091W, strain srl3, active compounds read low): 1.01
- normalized growth (S. cerevisiae deletion strains, locus YLL001W, strain dnm1, active compounds read low): 1.03
- normalized growth (S. cerevisiae deletion strains, locus YLL026W, active compounds read low): 1.02
- normalized growth (S. cerevisiae deletion strains, locus YLL041C, strain sdh2, active compounds read low): 1.02
- normalized growth (S. cerevisiae deletion strains, locus YLR027C, strain aat2, active compounds read low): 1.02
- normalized growth (S. cerevisiae deletion strains, locus YLR039C, strain RIC1, active compounds read low): 1.13
- normalized growth (S. cerevisiae deletion strains, locus YLR058C, strain SHM2, active compounds read low): 1.02
- normalized growth (S. cerevisiae deletion strains, locus YLR102C, strain apc9, active compounds read low): 0.993
- normalized growth (S. cerevisiae deletion strains, locus YLR113W, strain HOG1, active compounds read low): 0.949
- normalized growth (S. cerevisiae deletion strains, locus YLR221C, strain rsa3, active compounds read low): 0.984
- normalized growth (S. cerevisiae deletion strains, locus YLR258W, strain gsy2, active compounds read low): 1.01
- normalized growth (S. cerevisiae deletion strains, locus YLR262C, strain YPT6 (second series), active compounds read low): 1.03
- normalized growth (S. cerevisiae deletion strains, locus YLR262C, strain YPT6, active compounds read low): 1.09
- normalized growth (S. cerevisiae deletion strains, locus YLR268W, strain sec22, active compounds read low): 1.01
- normalized growth (S. cerevisiae deletion strains, locus YLR320W, strain mms22, active compounds read low): 0.988
- normalized growth (S. cerevisiae deletion strains, locus YLR330W, strain CHS5, active compounds read low): 1.01
- normalized growth (S. cerevisiae deletion strains, locus YLR342W, strain FKS1 (second series), active compounds read low): 1.05
- normalized growth (S. cerevisiae deletion strains, locus YLR342W, strain FKS1, active compounds read low): 1.02
- normalized growth (S. cerevisiae deletion strains, locus YLR357W, strain rsc2, active compounds read low): 1.03
- normalized growth (S. cerevisiae deletion strains, locus YLR370C, strain arc18, active compounds read low): 1.02
- normalized growth (S. cerevisiae deletion strains, locus YLR371W, strain rom2, active compounds read low): 0.995
- normalized growth (S. cerevisiae deletion strains, locus YLR384C, strain iki3, active compounds read low): 1.01
- normalized growth (S. cerevisiae deletion strains, locus YLR418C, strain cdc73, active compounds read low): 1.02
- normalized growth (S. cerevisiae deletion strains, locus YML016C, strain PPZ1, active compounds read low): 1.02
- normalized growth (S. cerevisiae deletion strains, locus YML120C, strain ndi1, active compounds read low): 1.02
- normalized growth (S. cerevisiae deletion strains, locus YML124C, strain tub3, active compounds read low): 0.991
- normalized growth (S. cerevisiae deletion strains, locus YMR058W, strain fet3, active compounds read low): 1.03
- normalized growth (S. cerevisiae deletion strains, locus YMR078C, strain ctf18, active compounds read low): 0.996
- normalized growth (S. cerevisiae deletion strains, locus YMR125W, strain sto1, active compounds read low): 1
- normalized growth (S. cerevisiae deletion strains, locus YMR129W, active compounds read low): 1.01
- normalized growth (S. cerevisiae deletion strains, locus YMR205C, strain PFK2, active compounds read low): 1.02
- normalized growth (S. cerevisiae deletion strains, locus YMR223W, strain ubp8, active compounds read low): 1
- normalized growth (S. cerevisiae deletion strains, locus YMR231W, strain pep5, active compounds read low): 1
- normalized growth (S. cerevisiae deletion strains, locus YMR263W, strain SAP30, active compounds read low): 1.05
- normalized growth (S. cerevisiae deletion strains, locus YMR307W, strain GAS1, active compounds read low): 1.01
- normalized growth (S. cerevisiae deletion strains, locus YNL067W, strain RPL9B, active compounds read low): 1.04
- normalized growth (S. cerevisiae deletion strains, locus YNL071W, strain lat1, active compounds read low): 1.02
- normalized growth (S. cerevisiae deletion strains, locus YNL128W, strain TEP1, active compounds read low): 1.04
- normalized growth (S. cerevisiae deletion strains, locus YNL153C, strain GIM3, active compounds read low): 1.03
- normalized growth (S. cerevisiae deletion strains, locus YNL183C, strain NPR1, active compounds read low): 0.93
- normalized growth (S. cerevisiae deletion strains, locus YNL209W, strain ssb2, active compounds read low): 1.01
- normalized growth (S. cerevisiae deletion strains, locus YNL233W, strain BNI4, active compounds read low): 1.02
- normalized growth (S. cerevisiae deletion strains, locus YNL248C, strain rpa49, active compounds read low): 0.992
- normalized growth (S. cerevisiae deletion strains, locus YNL250W, strain rad50, active compounds read low): 1
- normalized growth (S. cerevisiae deletion strains, locus YNL271C, strain bni1, active compounds read low): 1
- normalized growth (S. cerevisiae deletion strains, locus YNL298W, strain CLA4, active compounds read low): 1
- normalized growth (S. cerevisiae deletion strains, locus YNL307C, strain MCK1, active compounds read low): 0.999
- normalized growth (S. cerevisiae deletion strains, locus YNL322C, strain KRE1 (second series), active compounds read low): 0.996
- normalized growth (S. cerevisiae deletion strains, locus YNL322C, strain KRE1, active compounds read low): 1.02
- normalized growth (S. cerevisiae deletion strains, locus YNR049C, strain mso1, active compounds read low): 1.04
- normalized growth (S. cerevisiae deletion strains, locus YNR052C, strain pop2, active compounds read low): 0.987
- normalized growth (S. cerevisiae deletion strains, locus YOL006C, strain TOP1, active compounds read low): 1.19
- normalized growth (S. cerevisiae deletion strains, locus YOL012C, strain htz1): 2.02
- normalized growth (S. cerevisiae deletion strains, locus YOL147C, strain pex11, active compounds read low): 0.986
- normalized growth (S. cerevisiae deletion strains, locus YOR001W, strain rrp6, active compounds read low): 1.03
- normalized growth (S. cerevisiae deletion strains, locus YOR061W, strain CKA2, active compounds read low): 1.02
- normalized growth (S. cerevisiae deletion strains, locus YOR069W, strain VPS5, active compounds read low): 1.11 [resistant] (active)
- normalized growth (S. cerevisiae deletion strains, locus YOR070C, strain gyp1, active compounds read low): 1
- normalized growth (S. cerevisiae deletion strains, locus YOR080W, strain dia2, active compounds read low): 1
- normalized growth (S. cerevisiae deletion strains, locus YOR083W, strain WHI5, active compounds read low): 0.992
- normalized growth (S. cerevisiae deletion strains, locus YOR106W, strain vam3, active compounds read low): 1.03
- normalized growth (S. cerevisiae deletion strains, locus YOR136W, strain idh2, active compounds read low): 0.991
- normalized growth (S. cerevisiae deletion strains, locus YOR144C, strain elg1, active compounds read low): 0.991
- normalized growth (S. cerevisiae deletion strains, locus YOR184W, strain ser1, active compounds read low): 1.01
- normalized growth (S. cerevisiae deletion strains, locus YOR231W, strain MKK1, active compounds read low): 0.952
- normalized growth (S. cerevisiae deletion strains, locus YOR265W, strain rbl2, active compounds read low): 1
- normalized growth (S. cerevisiae deletion strains, locus YOR270C, strain vph1, active compounds read low): 1.05
- normalized growth (S. cerevisiae deletion strains, locus YOR290C, strain snf2, active compounds read low): 0.979
- normalized growth (S. cerevisiae deletion strains, locus YPL051W, strain arl3, active compounds read low): 1.01
- normalized growth (S. cerevisiae deletion strains, locus YPL055C, strain LGE1, active compounds read low): 1.09
- normalized growth (S. cerevisiae deletion strains, locus YPL078C, strain atp4, active compounds read low): 1.03
- normalized growth (S. cerevisiae deletion strains, locus YPL106C, strain sse1, active compounds read low): 1.02
- normalized growth (S. cerevisiae deletion strains, locus YPL240C, strain hsp82, active compounds read low): 1.01
- normalized growth (S. cerevisiae deletion strains, locus YPL256C, strain CLN2, active compounds read low): 0.96
- normalized growth (S. cerevisiae deletion strains, locus YPR119W, strain clb2, active compounds read low): 0.984
- normalized growth (S. cerevisiae deletion strains, locus YPR141C, strain kar3, active compounds read low): 1
- normalized growth (S. cerevisiae deletion strains, locus YPR163C, strain tif3, active compounds read low): 0.966
- normalized growth (S. cerevisiae deletion strains, locus YPR167C, strain met16, active compounds read low): 0.999
- normalized growth (S. cerevisiae deletion strains, strain wtn01, active compounds read low): 1.01
- normalized growth (S. cerevisiae strains, strain wild type, active compounds read low): 1.01
